High-throughput results (PubChem BioAssay)
Sampled rows, rich in hits. Any-hit rate of the full collection: about 3.2%.
LmPK inhibitor = LmPK (Leishmania mexicana) enzyme inhibition; Potency, µM (doses to about 57.5 µM), actives largely listed as inhibitors; purified LmPK, Kinase-Glo ATP luminescence, 1 h; actives 0.37% (n = 290,000); Q27686
Target sequence (Q27686 whole entry, looked up): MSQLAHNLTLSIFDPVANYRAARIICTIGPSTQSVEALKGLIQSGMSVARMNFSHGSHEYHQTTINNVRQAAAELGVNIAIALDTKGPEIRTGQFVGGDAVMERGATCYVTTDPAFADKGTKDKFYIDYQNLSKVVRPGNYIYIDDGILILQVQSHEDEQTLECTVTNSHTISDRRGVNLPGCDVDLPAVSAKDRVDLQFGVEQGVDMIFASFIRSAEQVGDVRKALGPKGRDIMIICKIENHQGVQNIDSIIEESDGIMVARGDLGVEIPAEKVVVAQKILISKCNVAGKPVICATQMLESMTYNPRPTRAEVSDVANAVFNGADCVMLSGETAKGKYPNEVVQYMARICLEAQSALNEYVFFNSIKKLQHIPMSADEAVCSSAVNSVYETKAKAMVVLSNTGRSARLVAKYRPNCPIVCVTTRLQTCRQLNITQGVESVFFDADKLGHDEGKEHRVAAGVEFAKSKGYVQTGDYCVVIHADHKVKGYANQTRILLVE
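ATP generated from ADP (0.1 mM) and PEP (0.5 mM) by 0.1 nM LmPK over 1 h at room temperature (pH 7.2 imidazole buffer) was detected by coupled luciferase luminescence. Values were normalized to uninhibited and no-enzyme wells.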
RE007 growth inh = less growth of the S. pombe RE007 Vpr strain | AID 651644 | actives 0.21% (n = 360,000) | Potency, µM (series often up to 92.2 µM), usual class: inhibitors | S. pombe RE007 Vpr strain, BacTiter-Glo ATP luminescence, 24 h; active = well fitted falling curve with a large enough effect; inconclusive = small, poorly fitted or top-dose-only effect; inactive = no such curve, though single readings can be large or run the other way; also: nearly all actives have a fitted effect of over 50% in size
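Fission yeast strain RE007, carrying one chromosomally integrated HIV-1 vpr copy, was seeded at OD 0.01 in PMG+AL medium with 23 nL pinned compound. After 24 h at 30 °C and 99% humidity, viability was read by BacTiter-Glo luminescence.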
AMA1-RON2 inh = inhibitors of Plasmodium falciparum AMA1-RON2 interaction; AlphaScreen AMA1-biotinylated RON2 peptide binding; Potency, µM (titrated, usually from 58.2 µM), actives largely listed as inhibitors; actives 0.2% (n = 360,000); AID 720542; also: nearly all actives have a fitted effect of over 45% in size
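AMA1 (3D7) with his tag at 25 nM final met compounds first, then biotinylated RON2 peptide at 25 nM; detection used donor plus acceptor beads, 10 µg/mL apiece, read by AlphaScreen after 30 min at room temperature.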
Sm TGR block = inhibitors of Schistosoma mansoni thioredoxin glutathione reductase; Q962Y6; purified TGR, DTNB reduction, TNB absorbance 405 nm; Potency, µM (titrated, usually from 114 µM), usual class: inhibitors; actives 3% (n = 360,000); AID 485364; also: nearly all actives have a fitted effect of over 60% in size
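TGR 20 nM + NADPH 100 uM (dispensed conc.), cpd preinc 15 min RT; start with NADPH (500 uM addition) then DTNB (15 mM addition). Kinetic TNB absorbance, 405 nm filter. Four-parameter Hill fit across titration.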
Tb PYK inh = blocks Trypanosoma brucei pyruvate kinase; Q57TT1; TbPYK enzyme, Kinase-Glo Plus ATP luminescence, 45 min; actives 0.12% (n = 410,000); Potency, µM (doses to about 76.8 µM), usual class: inhibitors; also: nearly all actives have a fitted effect of over 50% in size
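In this concentration-response screen, enzyme-free wells defined baseline while DMSO plates tracked drift. Each reaction combined TbPYK, substrate, compound and 130 uM ADP for 45 min at room temperature. Kinase-Glo Plus luminescence gave the signal.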
Numbers stand for hits; 0 = inactive; ? = inconclusive; - = no result given; [ ] = dose if it differs, or a comment. Unless noted, calls follow the shape of the dose curve; as a rule, active = well fitted curve in the direction sought with a large enough effect; inconclusive = small, poorly fitted or top-dose-only effect, or another doubt; inactive = no such curve, though single readings can be large; an effect the other way counts as inactive or inconclusive.

SMILES	LmPK inhibitor	RE007 growth inh	AMA1-RON2 inh	Sm TGR block	Tb PYK inh
Cc1nc2ncnn2c(C)c1CCC(=O)N1CCN(c2cccc(Cl)c2)CC1	-	-	-	0	0
O=C(/C=C/c1ccco1)N1CCN(S(=O)(=O)c2cccs2)CC1	0	0	0	3.5µM	0
COc1cc(OC)c(NC(=O)CCn2cccn2)cc1Cl	-	-	-	0	0
CC(=O)Nc1ccc(N2Cc3ccccc3C2)cc1	0	0	0	13µM	0
COc1ccc(NC(=O)CCN2CCC(C)CC2)cc1	0	0	0	0	0
CCCOCc1cc(CN2CCN(c3cccc(Cl)c3)CC2)c(O)c2ncccc12	-	-	-	0	0
CCc1ccc(C2CC(=O)c3c([nH]c(C(=O)OCC4CCCCC4)c3C)C2)cc1 (stereo not drawn)	-	-	-	0	0
COc1ccccc1CNC(=O)CC(c1ccc(C)cc1)N1Cc2ccccc2C1=O (stereo not drawn)	-	-	-	0	0
COc1ccccc1C(=O)Nc1nc2ccccc2[nH]1	11µM	?	0	0	10µM
COc1cccc(-c2nc(CS(=O)CC(=O)NCCc3ccc(C)cc3)c(C)o2)c1 (stereo not drawn)	0	0	0	0	0
CN(C)c1ccc(N/C=C/C(=O)c2ccco2)cc1	7.1µM	0	0	0	?
Cc1ccc(C=C2C(=O)c3ccccc3C2=O)o1	4.5µM	0	0	0	?
Oc1ccc(-c2nc3ccccc3s2)cc1	16µM	?	0	0	0
Oc1ccc(COC2CCCC2)c2cccnc12	-	-	-	17.8µM	-
Cc1cc2nc(-c3cccc(NC(=O)COc4ccc(C(C)C)cc4)c3)oc2cc1C	-	-	-	0	0
COC(=O)C1=C(C)N(Cc2ccco2)C(=O)N[C@H]1c1ccc(Br)cc1	0	-	-	35µM	-
O=C1CSC(=S)N1/N=C/c1cccnc1	0	0	0	6.3µM	0
COC(=O)C1=C(C)NC(C)=C(C(=O)OC)C1c1ccc(-c2cccc([N+](=O)[O-])c2)o1	0	0	0	40µM	0
CCOc1ccc(N(C)Cc2cc(=O)oc3ccc(OCC)cc23)cc1	0	0	25µM	0	0
O=C(NCc1ccco1)/C(=C\c1ccc(F)cc1)NC(=O)c1ccco1	0	0	0	32µM	0
COc1cccc(Cn2c(CNS(=O)(=O)c3ccc(C(C)(C)C)cc3)nc3cccnc32)c1	-	-	-	0	0
Cc1ccc(CCNC(=O)CS(=O)Cc2nc(-c3cccc(C)c3)oc2C)cc1 (stereo not drawn)	0	0	0	?	0
Clc1ccc2c(c1)[C@H]1OCC[C@H]1[C@@H](c1ccco1)N2	?	0	0	40µM	0
CCCCNC(=O)CCCN1C(=O)CCn2nc(-c3cccn3C)cc21	-	-	-	0	0
Cc1oc(-c2cccs2)nc1CS(=O)CC(=O)NCCc1ccccc1 (stereo not drawn)	0	0	0	10µM	0
SMILES	LmPK inhibitor	RE007 growth inh	AMA1-RON2 inh	Sm TGR block	Tb PYK inh
CCOC(=O)C1=C(C)NC(=O)NC1c1ccc(-c2ccc(Cl)cc2)o1 (stereo not drawn)	0	0	0	-	0
CCCCCCCCCCCCCCCCCCOP(=O)([O-])OC1CC[N+](C)(C)CC1	-	-	-	-	0
CCCCN(C(=O)c1cc(-c2ccco2)nc2ccccc12)c1c(N)n(CCC)c(=O)[nH]c1=O	-	0	0	?	0
Cc1nc(SCC(=O)NC(=O)NCc2ccco2)nc(C)c1C	0	0	0	40µM	0
COC(=O)C1=C(C)N(Cc2ccccc2)C(=O)N[C@H]1c1ccc(Br)cc1	0[11.5 µM]	0	0	0	0
COc1cc2c(ccc3cc(OC)c(OC)c(O)c32)cc1O	0	0	?	45µM	0
O=C1NC(=O)N(Cc2ccco2)C(=O)/C1=C\c1cccn1CCOc1ccc(Cl)cc1	0	0	0	?	0
O=C(Nc1ccc2nc(-c3ccc(Br)o3)[nH]c2c1)c1cccs1	0	0	0	25µM	0
COc1ccc(N2CCN(C(=O)c3ccc4c(c3)NC(=O)C(CSCc3c(F)cccc3Cl)N4)CC2)cc1 (stereo not drawn)	0	-	-	56µM	-
O=S(=O)(c1cccc(S(=O)(=O)N2CCOCC2)c1)N1CCCCC1	0	0	0	0	0
CCCCOc1ccc(C2c3c(oc4ccccc4c3=O)C(=O)N2c2nc(C)c(C(=O)OCC)s2)cc1OC (stereo not drawn)	-	-	-	0	0
Cc1ccc(C2/C(=C(/O)c3cnn(-c4ccccc4)c3C)C(=O)C(=O)N2CCN2CCOCC2)o1 (stereo not drawn)	0	0	0	22µM	0
Cc1nc(NC(=O)c2ccc(Br)o2)sc1C	16µM	0	0	0	0
COc1ccc(C2=Nc3cccc4cccc(c34)N2)cc1	0	0	0	50.1µM	0
CCCSc1nnc(N2C(=O)C(O)=C(C(=O)c3ccco3)C2c2ccccc2F)s1 (stereo not drawn)	0	0	0	7.1µM	0
O=C(N/N=C/C=C\c1ccco1)c1cccs1	0	0	0	11µM	0
O=C(CN1C(=O)CC(c2ccco2)Sc2ccccc21)Nc1ccccc1F (stereo not drawn)	0	0	0	25.1µM	0
CC[n+]1c(/C=C/C=C/c2ccc(N(C)C)cc2)sc2ccccc21	16µM	6.3µM	18µM	?	?
CC(C)c1ccc(N2C(=O)CC(Sc3ncn[nH]3)C2=O)cc1 (stereo not drawn)	0	56.2µM	0	0.562µM	0
CC(=O)C1=C(O)C(=O)N(CCCN2CCOCC2)C1c1ccccc1[N+](=O)[O-] (stereo not drawn)	0	0	0	44.7µM	0
Cc1ccc(-c2nn(-c3ccccc3)cc2C(=O)O)o1	0	-	-	20µM	-
Cc1ccc2nc(-c3cccc(NC(=O)CSc4ccc(Cl)cc4)c3)oc2c1	-	-	-	0	0
CCCSCCCNC(=O)CN1C(=O)COc2ccc(S(=O)(=O)N3CCCCCC3)cc21	-	-	-	0	0
CC(=O)C[C@H]1[C@H](O[C@H]2[C@H](OC(C)C(=O)N[C@@H](C)C(=O)N[C@H](CCC(=O)N[C@@H](CCCCN)C(=O)N[C@H](C)C(=O)O)C(N)=O)[C@@H](NC(=O)O)C(O)O[C@@H]2CO)O[C@H](CO)[C@@H](O)[C@@H]1O (stereo partly drawn)	-	-	-	-	0
O=C(O)CCc1ccc(-c2cccs2)n1NC(=O)c1ccc(Cl)cc1	0	0	0	50µM	0
SMILES	LmPK inhibitor	RE007 growth inh	AMA1-RON2 inh	Sm TGR block	Tb PYK inh
ClCC1=Nc2cccc3cccc(c23)N1	0	-	-	28.2µM	-
Cc1c(Cl)cccc1NC(=O)C(CCS(C)(=O)=O)N1Cc2ccccc2C1=O (stereo not drawn)	-	-	-	0	0
O=C1CSC(=S)N1N=Cc1ccccc1O	-	0	0	-	?
COc1ccc(NC(=O)C2CCC(C(C)(C)C)CC2)cc1S(=O)(=O)N1CCOCC1 (stereo not drawn)	-	0	0	39.8µM	0
Cc1ccc(C)c(CSc2nnc3[nH]c(=O)cc(C)n23)c1	-	-	-	0	0
O=[N+]([O-])c1c(Nc2ccccc2O)ccc2nonc12	0	0	0	0	0
